MARV entry inh = inhibitors of Marburg virus binding or cell entry; 1.8% of 300,000 active; Potency, µM (highest dose often 37.8 µM), inactives show at the top dose activity change, negative = inhibition, most hits filed as inhibitors; AID 540276; Marburg virus pseudotyped entry inhibition, cell reporter; calls by dose curve; tested in HEK293 cells; further: potency means the concentration at half of the fitted maximal effect; on the % scale 0 is the no-effect control and ±100 the full control effect
CHX counter = counter-screen for Shiga toxin inhibitors: cycloheximide protein synthesis inhibition; AID 2314; cell reporter, cycloheximide protein synthesis inhibition counterscreen; max response, %; 12% of 300,000 active; in the data active means max response mostly above about 13%, no sharp cut-off; inactive means mostly below about 14%; further: read at 38.3 µM for the half of the compounds with a filed dose; 0% is about no effect
Lassa entry inh = blocks Lassa virus binding to or entry into cells; Lassa virus pseudotype entry inhibition, cell reporter; Potency, µM (highest dose often 37.9 µM), inactives show at the top dose activity change, negative = inhibition, most hits filed as inhibitors; 1.2% of 300,000 active; calls by dose curve; tested in HEK293 cells; further: potency means the concentration at half of the fitted maximal effect; on the % scale 0 is the no-effect control and ±100 the full control effect; nearly all actives have a fitted effect of over 50% in size
Shiga inhibitor = blocks Shiga toxin action in Vero cells | inhibition, % at 38.7 µM | AID 2315 | 9.2% of 290,000 active | Vero cells, Shiga toxin protein synthesis inhibition reporter; in the data active means inhibition mostly above about 28%, no sharp cut-off; inactive means mostly below about 43%; further: 0% is about no effect
HCV inhibitor = blocks hepatitis C virus; AID 651820; Potency, µM (series often up to 41.8 µM), for the others: at the top dose activity change, negative = inhibition, hits mostly inhibitors; 3.4% of 340,000 active; Huh7.5.1 HCVcc-Cre infection, luciferase reporter, 44 h; active means well fitted inhibition curve with a large enough effect; inconclusive means small, poorly fitted or top-dose-only effect, or another doubt; inactive means no such curve, though single readings can be large or run the other way; further: potency means the concentration at half of the fitted maximal effect; on the % scale 0 is the no-effect control and ±100 the full control effect
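Cells (1,000/well) were plated 4 h before compound, then infected with HCVcc-Cre virus (~0.5 moi). After 44 h further culture, infection was read as luciferase luminescence following a 15 min substrate incubation at room temperature.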
FMDV antiviral = antivirals against foot and mouth disease virus; FMDV antiviral cell-based qHTS; Potency, µM (series often up to 57.9 µM), inactives show at the top dose activity change, negative = inhibition, hits mostly inhibitors; 1.2% of 410,000 active; AID 1159524; calls by dose curve; tested in HEK293T cells; further: read-out not given here; potency means the concentration at half of the fitted maximal effect; on the % scale 0 is the no-effect control and ±100 the full control effect; nearly all actives have a fitted effect of over 45% in size
The depositor's hits bear a star; ? = inconclusive; . = no result given; [ ] = remark or other dose. Most compounds without a hit are left out; they make up all but 13% or so of the library.

SMILES	MARV entry inh	CHX counter	Lassa entry inh	Shiga inhibitor	HCV inhibitor	FMDV antiviral
NNC(=O)c1ccc2nc(-c3ccc(Br)cc3)cn2c1	?	30.3*	?	57.1	-7.8%	28.1%
Cc1ccc(S(=O)(=O)NC(=O)NC(=O)N(C)S(=O)(=O)c2ccc(C)cc2)cc1	.	13.7	.	-10.6	16.3%	-6.5%
CCOc1cc(C(=O)O/N=C(\N)c2ccccn2)cc(OCC)c1OCC	.	52.9*	.	53.7*	?	-6.5%
COc1ccc(N(CC(=O)NCc2ccco2)S(=O)(=O)c2ccc(C)cc2)cc1OC	?	6.7	-3.7%	2.8	11.6%	-4.9%
CCN(CC)c1ccc(/C=N/Nc2nn[nH]n2)cc1	.	7.2	.	26.2	6.4%	10.8%
O=C1CC(=Nc2ccccc2)NN1c1ccccc1	-33.4%	13.6*	13.3%	-2.4	-29.1%	-17.4%
CCCCCOC(=O)c1ccc(NC(=O)c2ccco2)cc1	-13.1%	36.0*	-17.5%	68.2*	1.5%	?
O=C(Nc1ccc(Cl)cc1)c1ccc2snnc2c1	.	36.8*	.	38.4*	?	33.6%
CCn1c(NC(=O)C(C)C)c(-c2cccs2)c(=O)c2ccccc21	7.7%	-0.5	10.6%	-1.8	15.7%	-9.5%
CCN1C(=O)S/C(=C\c2ccc(N3CCOCC3)cc2C)C1=O	?	27.2*	?	133.3*	?	-8.4%
Cc1ccc(S(=O)(=O)NCCCCC(NC(=O)OC(C)(C)C)C(=O)O)cc1 (stereo not given) (tested in a mixture with another compound)	-3.7%	-1.8	-2.1%	-1.7	-16.0%	-17.0%
CCOC(=O)N1CCc2c(sc(NC(=O)C3COc4ccccc4O3)c2C(N)=O)C1 (stereo not given)	.	9.7	.	-4.4	15.8µM*	39.8µM*
CCc1nnc(NC(=O)CCNC(=O)c2ccccc2Cl)s1	8.9%[46.1 µM]	-3.9	5.2%	-1.5	3.0%	1.6%
C=CCNc1nc(C(=O)OCC(=O)Nc2ccc(S(N)(=O)=O)cc2)cs1	16.8%[46.1 µM]	.	?	.	-12.1%	15.1%
COC(=O)c1ccccc1NC(=O)c1ccc(-c2ccc(Br)cc2)o1	0.0%	9.1	10.4%	8.4	-29.0%	?
CCc1ccccc1NC(=O)N1CCCc2ccccc21	12.8%[46.1 µM]	43.5*	9.7%[46.1 µM]	59.2*	7.0%	7.0%
Cc1c(Br)c([N+](=O)[O-])nn1C(C)C(=O)N1CCCc2ccccc21 (stereo not given)	-5.4%	18.5	-13.8%	30.8	12.4%	.
Cc1ccc(C(=O)Nc2cccnc2)cc1C	.	.	.	.	.	69.7%
C=CC(C1=CC(=O)C(OC)=CC1=O)c1ccccc1 (stereo not given)	.	.	.	.	.	25.0%
Cc1cccc(C)c1N(CC(=O)Nc1cc(Cl)ccc1Oc1ccccc1)S(C)(=O)=O	?	-2.6	?	16.1	?	-25.8%
O=C(Cc1csc(NC(=O)Nc2ccc(Cl)cc2)n1)NCc1ccccn1	-15.9%	.	-17.0%	.	?	-20.7%
CC(=O)NNc1nc(-c2ccc(NC(C)=O)cc2)cs1	25.1%	2.7	11.7%	10.6	8.3%	-15.7%
CCn1cc(Cl)c(C(=O)Nc2cccc(CN3CCOCC3)c2)n1	.	16.0	.	14.3	?	28.7%
O=S(=O)(Nc1cccc(-c2ccc(N3CCCCCC3)nn2)c1)c1cccc(F)c1	.	39.8*	11.2%[46.1 µM]	115.7*	-4.4%	43.0%
CC(/C=C/c1ccccc1)=N/NC(=O)C(O)c1ccccc1 (stereo not given)	13.8%	9.6	-13.7%	45.1*	-8.6%	46.8%
SMILES	MARV entry inh	CHX counter	Lassa entry inh	Shiga inhibitor	HCV inhibitor	FMDV antiviral
CCn1ccc(C(=O)Nc2cccc(Cl)c2)n1	?	35.5*	6.1%[46.1 µM]	105.7*	2.4%	10.6%
O=C(NCc1csc(-c2cccs2)n1)Nc1ccc(C(F)(F)F)cc1	4.1%[46.1 µM]	-1.4	-18.3%	-6.7	7.3%	-6.6%
CCN(CC)S(=O)(=O)c1cc(NC(=O)c2ccc3c(c2)NC(=O)C(C)S3)ccc1C (stereo not given)	.	.	.	.	3.98µM*	25.1µM*
Cc1cc(C(=O)CSc2nc3ccccc3[nH]2)c(C)n1CC1CCCO1 (stereo not given)	?	21.2	7.94µM*	90.1	1.41µM*	11.2µM*
CN(C)c1cccc(C(=O)OCC(=O)Nc2nccs2)c1	?	30.3*	22.9%	100.9*	11.3%	46.0%
CCCCNC(=O)Cn1cnc2c(cnn2-c2ccc(C)cc2)c1=O	13.2%[46.1 µM]	1.6	-22.8%[46.1 µM]	-2.5	19.9%	22.4%
Cn1c(=O)c(=O)n(C)c2cc(S(=O)(=O)Nc3ccc4c(c3)OCCO4)ccc21	8.9%	61.6*	-0.8%	115.2*	13.1%	39.8µM*
O=S(=O)(NC1CC1)c1ccc(Cl)cc1F	16.8%[46.1 µM]	-2.3	21.9%	-21.9	9.1%	22.8%
Cc1ccc(OCCCC(=O)Nc2ccc(Cl)c(S(=O)(=O)N3CCOCC3)c2)cc1	.	.	.	.	7.08µM*	?
Cc1cccc2nc3c(nc12)CCCC3	.	-1.9	.	-15.4	2.7%	10.5%
COc1cc(NC(=O)c2cc(-c3cccnc3)nc3ccc(Br)cc23)cc(OC)c1	?	-1.4	11.2µM*	-13.9	?	?
O=C(COc1ccc(C(=O)c2ccccc2)cc1)Nc1ncccc1O	.	.	.	.	-6.5%	-5.5%
COc1ccccc1Nc1nc(NCCCN(C)C)nc(N)c1[N+](=O)[O-]	?	11.7	-29.0%	-16.2	?	-25.0%
Cn1cccc1/C=C1\SC(=Nc2ccc(O)cc2)NC1=O	.	44.3*	.	36.9*	?	36.3%
CCCCCCC(=O)N/N=C/c1c(O)n(CCc2ccccc2)c(=O)[nH]c1=O	?	-2.7	?	1.4	?	-5.6%
CC(C)(C)C(=O)Oc1ccc2cc(-c3ccc4ccccc4n3)c(=O)oc2c1	15.7%	-2.3	17.4%	-1.4	6.8%	6.7%
O=C(NNC(=O)c1ccccc1F)c1ccc(-n2cncn2)c([N+](=O)[O-])c1	21.1%	.	1.7%[46.1 µM]	.	12.7%	-16.9%
CSc1nc2ccc(NC(=O)C3CCCO3)cc2s1 (stereo not given)	?	40.1*	?	111.8*	14.2%	34.4%
CC(C)=CCC/C(C)=C/CNC(=O)C[C@H]1C[C@H](C(=O)N2CCCCC2)[C@@]2(C)c3[nH]c4ccc(Cl)cc4c3CCN2C1=O	.	.	.	.	1.1%	-15.7%
CCc1ccc(NC(=S)N2CCCCCCC2)cc1	5.1%[46.1 µM]	55.8*	-1.8%	67.9*	4.6%	49.0%
COc1cc(/C=N/NC(=O)CCN2CCCCC2)ccc1O	18.3%[46.1 µM]	-2.4	5.7%	3.1	14.3%	-0.2%
O=C(Nc1cnn(Cc2ccc(F)cc2)c1)c1cc(-c2ccco2)on1	?	11.7*	0.8%	13.2	-14.1%	-2.8%
O=C(NCc1ccco1)c1sc2ccccc2c1Cl	20.8%	25.4*	17.2%	83.8*	?	40.8%

Screening data deposited in PubChem BioAssay by National Center for Advancing Translational Sciences (NCATS).
